A short description of the experiment: growth inhibitors of anaerobic choline-fed gram-negatives, minimal medium, absorbance (AID 1963822). As to conditions: Gram-negative bacterium anaerobic choline minimal medium.
The mark [1] stands for this setting: measured here: choline growth z-score, timepoint 1, stronger effect = lower value.

The structures appear in SMILES notation. Hit rate of the full screen: of about 55,000 compounds, about 90 (0.2%) were called active. No rule for the calls is given here. What follows is part of a selection rich in actives, with near analogues and random picks from the rest.

As for `O=S(=O)(c1ccccc1)c1ccc(N2CCN(c3ccccc3)CC2)nn1`, the z-score was -0.18 (inactive) (stronger effect = lower value) and -1.06 under setting [1].

Consider `CCOc1ccc(S(=O)(=O)NC(C)C)cc1-c1nc(C)no1`, for which the z-score runs as follows: (stronger effect = lower value) 0.37 (inactive); under setting [1], -1.19.

Turning to `O=C(CCc1nc(CSc2nnc(-c3ccccc3)o2)no1)Nc1ccc(F)c(Cl)c1`, the z-score was -0.29 (inactive) (stronger effect = lower value) and -0.24 under setting [1].

Turning to `CCOc1ccc(N2CCCCn3c2nc2c3c(=O)n(CCC(C)C)c(=O)n2C)cc1`, the z-score by setting is: (stronger effect = lower value) -0.58 (inactive); under setting [1], 0.29.

Take `CCOC(=O)c1cnn(CCOC(=O)COC)c1NC(=O)COC`: the z-score was 0.06 (inactive) (stronger effect = lower value) and 0.2 under setting [1].

As for `CCC(C(=O)Nc1ccccc1OC)n1nc(-c2ccccc2)ccc1=O` (centres undefined), the z-score was 0.41 (inactive) (stronger effect = lower value) and -0.44 under setting [1].

As to `COc1ccc(-c2nn(-c3ccccc3)cc2C2CC(c3ccccc3)=NN2S(C)(=O)=O)cc1` (centres undefined), the z-score was 0.58 (inactive) (stronger effect = lower value) and 0.97 under setting [1].

For `Cn1c(=O)c2[nH]c(-c3ccncc3)nc2n(C)c1=O`, the z-score is, setting by setting: (stronger effect = lower value) -1.62 (inactive); under setting [1], -1.51.

As for `COc1ccc(Cn2c(CCC(=O)Nc3cccc(C)c3C)nc3cccnc32)cc1`, the z-score reads like this: (stronger effect = lower value) 0.59 (inactive); under setting [1], 0.56.

`Cc1ccc(/C=C/c2nc(-c3ccc4c(c3)[nH]c(=O)c(=O)n4C(C)C)no2)cc1`: the z-score by setting is: (stronger effect = lower value) 0.12 (inactive); under setting [1], -0.05.

As for `O=C1CN(C(=O)CSc2ccc(Cl)cc2)c2ccccc2N1`, the z-score (stronger effect = lower value) was -2.07 (inactive) and the z-score under setting [1] was -0.23.

As for `CCOc1ccc(NC(=O)Nc2ccc(-c3cc4cc(Cl)ccc4[nH]3)cc2)cc1`, the z-score runs as follows: (stronger effect = lower value) -0.97 (inactive); under setting [1], -1.43.

In the case of `CC(C)c1ccc(N2C(=O)c3cc4ccsc4n3CC2(C)C(=O)NC2CCCC2)cc1` (centres undefined), the z-score by setting is: (stronger effect = lower value) 0.43 (inactive); under setting [1], 0.35.

As to `CCC(=O)Nc1cccc(-c2noc(C3CCCN(C(=O)c4ccc(F)cc4)C3)n2)c1` (centres undefined), the z-score runs as follows: (stronger effect = lower value) 0.07 (inactive); under setting [1], -0.16.

For the molecule `CCC(=O)NCCc1nc2cc(NC(=O)C3CCCCC3)ccc2n1C`, the z-score is, setting by setting: (stronger effect = lower value) -0.79 (inactive); under setting [1], -0.11.

As to `O=C(NCCCN1CCCCC1)c1cc2n(n1)CCCN(Cc1ccc(F)cc1)C2=O`, the z-score reads like this: (stronger effect = lower value) 0.15 (inactive); under setting [1], -0.23.

As for `CCN1CCN(C(=O)c2cc(N(C)S(=O)(=O)c3ccccc3)ccn2)CC1`, the z-score was 0.78 (inactive) (stronger effect = lower value) and 0.89 under setting [1].

For `O=C(Nc1ccc2c(c1)OCCO2)c1cccc(Oc2ccnc(-c3ccc(F)cc3)n2)c1`, the z-score was -0.1 (inactive) (stronger effect = lower value) and 0.77 under setting [1].

Take `C=CCSc1n[nH]c(NC(C)=O)n1`: the z-score by setting is: (stronger effect = lower value) 0.76 (inactive); under setting [1], 0.64.

Regarding `Cc1ccc(N2CC(c3nc(-c4ccc(N5CCCC5)cc4)no3)CC2=O)cc1C` (centres undefined), the z-score (stronger effect = lower value) was 0.33 (inactive) and the z-score under setting [1] is 0.93.

With `O=C1Nc2ccccc2Oc2cc(Cl)c(S(=O)(=O)N3CCCC3)cc21`, the z-score (stronger effect = lower value) is 1.05 (inactive) and the z-score under setting [1] was determined as -0.01.

On to `CCc1nc(-c2ccc(C(=O)NCC(=O)Nc3ccc(Cl)cc3)cc2)no1`, for which the z-score was -0.03 (inactive) (stronger effect = lower value) and -0.94 under setting [1].

The values above are taken from PubChem BioAssay AID1963822 (ICCB-Longwood Screening Facility, Harvard Medical School, 2024).
